# Laboratory results as given in PubChem BioAssay (NCI).
# Compounds without any hit were thinned out: in the full panel of roughly 83,000, 20% have a hit.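 Compound tested at a single concentration for 48 hours in 96-well plates; a percent growth value below 10 was scored as active.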 Activity calls are given as the source filed them.
# System: SNB-75 CNS
# Assay: NCI-60 one-dose screen, 48 h (100 = growth as untreated, 0 = no growth, -100 = all killed)
# Settings: 10 µM unless noted
row,SMILES,growth
1,O=[N+]([O-])c1ccc(N/N=C/c2c(O)ccc3ccccc23)nc1,69.3% (inactive)
2,COc1cc(/C=C/c2nnc(-c3cc(-c4ccccc4)n[nH]3)o2)cc(OC)c1OC,67.4% (inactive)
3,COc1cc2c(-c3nc4cc(Cl)c(F)cc4s3)cc(=O)oc2c(C)c1OC,-90.3% (active)
4,COc1cccc(-c2nnc(N)o2)c1,106% (inactive)
5,CSc1nc2c(c(=O)n1C)C(c1ccccc1)C1=C(N2)/C(=C/c2ccccc2)CCC1 (centres undefined),57.9% (inactive)
6,CCCCCCC/C(=N\N=C(N)N)c1ccc(O)cc1,81.6% (inactive)
7,CCOC(=O)c1c(NC(=O)C2CCCCC2C(=O)O)sc2c1CCCC2 (centres undefined),97.3% (inactive)
8,C[N+]1(CCC[N+]2(C)C[C@@H]3[C@H](C2)[C@@H]2C=C[C@H]3C2)CCOCC1 (some centres undefined),103% (inactive)
9,O=C(CCc1nnc(SCc2ccccc2)s1)c1nc2ccccc2[nH]1,90.5% (inactive)
10,c1csc([C@@H]2C[C@@H]3Cc4ccc5ccccc5c4N2O3)c1,87.1% (inactive)
11,O=C1/C(=C/c2ccc([N+](=O)[O-])s2)Oc2ccc(Br)cc21,-16.1% (active)
12,CCCCCCC(C)(O)c1ccccc1 (centres undefined),90.6% (inactive)
13,CCOC(Cc1c(N)[nH]c(=S)[nH]c1=O)OCC,96.7% (inactive)
14,CCN1C2=C(SC(=S)C1=C1SC(C(=O)OC)=C(C(=O)OC)S1)SC(=Nc1ccc(OC)cc1)C2=O,-16.1% (active)
15,CCOc1nc(-c2ccccc2)cc2c(O)c(-c3nnco3)[nH]c(=O)c12,55.2% (inactive)
16,COc1cccc2c1O/C(=C\c1c([N+](=O)[O-])ncn1C)C2=O,101% (inactive)
17,CCCc1cc(=O)n2c(C(=O)Nc3ccccc3OC)c(C(=O)Nc3ccc(F)cc3)sc2n1,12.8% [30 µM] (inactive)
18,C=Cc1nn2c(CCC(=O)c3nc4ccccc4[nH]3)nnc2s1,110% (inactive)
19,CCOC(=O)C(C(C)=O)c1nc2sc3cc(Cl)ccc3n2c(=N)c1C#N (centres undefined),34.5% (inactive)

row,SMILES,growth
1,COc1ccc2nccc(/C=C/c3ccnc4ccc(OC)cc34)c2c1,102% (inactive)
2,COc1ccc(-c2c(-c3cc(OC)c(OC)c(OC)c3)noc2N)cc1,52.7% (inactive)
3,COc1ccc(-c2cc(C(=O)Nc3nc4cc(C)c(C)cc4s3)nc3cc(-c4ccccc4)nn23)cc1OC,87.9% (inactive)
4,COc1ccc(-c2cc(Cc3cccs3)c(=O)n(Cn3ccc4ccccc43)n2)cc1,92.6% (inactive)
5,COc1ccc(-c2cc(Cc3cccs3)c(=O)n(Cn3cncn3)n2)cc1,106% (inactive)
6,Cn1c(=O)c2c(nc(Br)n2CCC(=O)Nc2ccc(F)cc2)n(C)c1=O,89.1% (inactive)
7,COc1ccc(/C=C/C(=O)Nc2cccnc2Nc2ccc(F)cc2)cc1,97.3% (inactive)
8,O=C1NCC(Nc2ccc(Br)cc2Cl)C(=O)N1 (centres undefined),91% (inactive)
9,CC/C=C\C=C/C(=O)N/C=C/CC1Cc2cccc(O)c2C(=O)O1 (centres undefined),18.7% (inactive)
10,Cc1cc(C)c2c(c1)N1OC(C2)C[C@H]1/C=C/c1ccccc1 (some centres undefined),109% (inactive)
11,Cc1cc(=O)n2n1-c1ccc(Cl)cc1NC(=O)C2,86.6% (inactive)
12,CC[C@H](C)C(=O)O[C@H]1C[C@@H](C)C=C2C=C[C@H](C)[C@H](CC[C@@H]3C[C@@H](O)CC(=O)O3)[C@H]21,58.3% (inactive)
13,O=C1/C(=C/c2ccc([N+](=O)[O-])o2)Oc2ccc(Br)cc21,85.5% (inactive)
14,O=C1NCN(c2ccccc2)C12CCN(CCCC(c1ccc(F)cc1)c1ccc(F)cc1)CC2,72% (inactive)
15,N#Cc1cnc2cc(OC[C@H](O)CO)c(NC(=O)CC3CSSC3)cc2c1Nc1ccc(OCc2cccc(F)c2)c(Cl)c1,-92.3% (active)
16,COc1ccc(OC)c2c1[nH]c(=O)c1c3ccccc3cn21,-77.2% (active)
17,COc1cc(C2CC(=O)Nc3c2cc(Br)c2ccccc32)cc(Br)c1OC (centres undefined),-42.7% (active)
18,COC(=O)CCC1=C(C)/C(=C/c2[nH]c(-c3ccc[nH]3)cc2OC)N=C1C,-32% (active)

# System: SNB-19 CNS
# Assay: as above
# Settings: 10 µM unless noted
row,SMILES,growth
1,O=[N+]([O-])c1ccc(N/N=C/c2c(O)ccc3ccccc23)nc1,62.7% (inactive)
2,COc1cc(/C=C/c2nnc(-c3cc(-c4ccccc4)n[nH]3)o2)cc(OC)c1OC,102% (inactive)
3,COc1cc2c(-c3nc4cc(Cl)c(F)cc4s3)cc(=O)oc2c(C)c1OC,34.7% (inactive)
4,COc1cccc(-c2nnc(N)o2)c1,102% (inactive)
5,CSc1nc2c(c(=O)n1C)C(c1ccccc1)C1=C(N2)/C(=C/c2ccccc2)CCC1 (centres undefined),66.1% (inactive)
6,CCCCCCC/C(=N\N=C(N)N)c1ccc(O)cc1,37.1% (inactive)
7,CCOC(=O)c1c(NC(=O)C2CCCCC2C(=O)O)sc2c1CCCC2 (centres undefined),99.8% (inactive)
8,C[N+]1(CCC[N+]2(C)C[C@@H]3[C@H](C2)[C@@H]2C=C[C@H]3C2)CCOCC1 (some centres undefined),107% (inactive)
9,O=C(CCc1nnc(SCc2ccccc2)s1)c1nc2ccccc2[nH]1,93.2% (inactive)
10,c1csc([C@@H]2C[C@@H]3Cc4ccc5ccccc5c4N2O3)c1,97.5% (inactive)
11,O=C1/C(=C/c2ccc([N+](=O)[O-])s2)Oc2ccc(Br)cc21,-15.3% (active)
12,CCCCCCC(C)(O)c1ccccc1 (centres undefined),104% (inactive)
13,CCOC(Cc1c(N)[nH]c(=S)[nH]c1=O)OCC,106% (inactive)
14,CCN1C2=C(SC(=S)C1=C1SC(C(=O)OC)=C(C(=O)OC)S1)SC(=Nc1ccc(OC)cc1)C2=O,4.72% (active)
15,CCOc1nc(-c2ccccc2)cc2c(O)c(-c3nnco3)[nH]c(=O)c12,72.1% (inactive)
16,COc1cccc2c1O/C(=C\c1c([N+](=O)[O-])ncn1C)C2=O,106% (inactive)
17,CCCc1cc(=O)n2c(C(=O)Nc3ccccc3OC)c(C(=O)Nc3ccc(F)cc3)sc2n1,26.7% [30 µM] (inactive)
18,C=Cc1nn2c(CCC(=O)c3nc4ccccc4[nH]3)nnc2s1,107% (inactive)
19,CCOC(=O)C(C(C)=O)c1nc2sc3cc(Cl)ccc3n2c(=N)c1C#N (centres undefined),89.6% (inactive)

row,SMILES,growth
1,COc1ccc2nccc(/C=C/c3ccnc4ccc(OC)cc34)c2c1,109% (inactive)
2,COc1ccc(-c2c(-c3cc(OC)c(OC)c(OC)c3)noc2N)cc1,38.7% (inactive)
3,COc1ccc(-c2cc(C(=O)Nc3nc4cc(C)c(C)cc4s3)nc3cc(-c4ccccc4)nn23)cc1OC,108% (inactive)
4,COc1ccc(-c2cc(Cc3cccs3)c(=O)n(Cn3ccc4ccccc43)n2)cc1,102% (inactive)
5,COc1ccc(-c2cc(Cc3cccs3)c(=O)n(Cn3cncn3)n2)cc1,91.8% (inactive)
6,Cn1c(=O)c2c(nc(Br)n2CCC(=O)Nc2ccc(F)cc2)n(C)c1=O,103% (inactive)
7,COc1ccc(/C=C/C(=O)Nc2cccnc2Nc2ccc(F)cc2)cc1,87.9% (inactive)
8,O=C1NCC(Nc2ccc(Br)cc2Cl)C(=O)N1 (centres undefined),102% (inactive)
9,CC/C=C\C=C/C(=O)N/C=C/CC1Cc2cccc(O)c2C(=O)O1 (centres undefined),56% (inactive)
10,Cc1cc(C)c2c(c1)N1OC(C2)C[C@H]1/C=C/c1ccccc1 (some centres undefined),103% (inactive)
11,Cc1cc(=O)n2n1-c1ccc(Cl)cc1NC(=O)C2,97.5% (inactive)
12,CC[C@H](C)C(=O)O[C@H]1C[C@@H](C)C=C2C=C[C@H](C)[C@H](CC[C@@H]3C[C@@H](O)CC(=O)O3)[C@H]21,64.9% (inactive)
13,O=C1/C(=C/c2ccc([N+](=O)[O-])o2)Oc2ccc(Br)cc21,105% (inactive)
14,O=C1NCN(c2ccccc2)C12CCN(CCCC(c1ccc(F)cc1)c1ccc(F)cc1)CC2,78.2% (inactive)
15,N#Cc1cnc2cc(OC[C@H](O)CO)c(NC(=O)CC3CSSC3)cc2c1Nc1ccc(OCc2cccc(F)c2)c(Cl)c1,-64.6% (active)
16,COc1ccc(OC)c2c1[nH]c(=O)c1c3ccccc3cn21,-48.4% (active)
17,COc1cc(C2CC(=O)Nc3c2cc(Br)c2ccccc32)cc(Br)c1OC (centres undefined),60.7% (inactive)
18,COC(=O)CCC1=C(C)/C(=C/c2[nH]c(-c3ccc[nH]3)cc2OC)N=C1C,44.7% (inactive)
